“And” between values parts separate entries of the source, which are not always exact repeats. Equal values may be shown once. Hit rate of the full screen: of about 5,500 compounds, about 2,000 (36%) were called active. Inconclusive results (about 18%) are left out. Cut-off read from the data, not from the text of the source: active = normalized growth mostly below about 0.91 (no sharp cut-off); inconclusive = no clear call, values can overlap the other calls; inactive = mostly above about 0.92. Some of the results follow.
Experiment: chemical genetic growth profiling, strain panel (AID 1159580);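 note: tested at 20 µM; growth read once vehicle control cultures reached saturation at 30 °C; 1 = growth at the plate median or of vehicle wells; lower values mean less growth of the strain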
Conditions: S. cerevisiae deletion strains, growth OD

Measured: normalized growth

COc1ccc(/C=C/C(=O)O)cc1OC
inactive: locus YAL013W, strain DEP1, active compounds read low 1 | locus YAL021C, strain ccr4, active compounds read low 1.04 | locus YAL026C, strain drs2, active compounds read low 0.99 | locus YAL030W, strain snc1, active compounds read low 0.999 | locus YBL061C, strain skt5, active compounds read low 0.987 | locus YBR009C, strain hhf1, active compounds read low 1.01 | locus YBR021W, strain FUR4, active compounds read low 1.04 | locus YBR023C, strain chs3, active compounds read low 1.01 | locus YBR171W, strain sec66, active compounds read low 0.965 | locus YBR229C, strain ROT2, active compounds read low 1.02 | locus YBR231C, strain swc5, active compounds read low 0.981 | locus YBR279W, strain paf1, active compounds read low 1 | locus YCL011C, strain gbp2, active compounds read low 0.991 | locus YCL016C, strain dcc1, active compounds read low 1.04 | locus YCL029C, strain bik1, active compounds read low 1.02 | locus YCL061C, strain MRC1, active compounds read low 0.995 | locus YCL069W, strain vba3, active compounds read low 0.955 | locus YCR088W, strain abp1, active compounds read low 0.984 | locus YDL005C, strain med2, active compounds read low 0.979 | locus YDL035C, strain GPR1, active compounds read low 1.14 | locus YDL040C, strain nat1, active compounds read low 0.991 | locus YDL101C, strain DUN1, active compounds read low 1 | locus YDL134C, strain PPH21, active compounds read low 1.06 | locus YDL185W, strain tfp1, active compounds read low 1 | locus YDL192W, strain arf1, active compounds read low 1.03 | locus YDR001C, strain nth1, active compounds read low 0.981 | locus YDR069C, strain doa4, active compounds read low 0.97 | locus YDR101C, strain arx1, active compounds read low 1.01 | locus YDR137W, strain rgp1, active compounds read low 1.02 | locus YDR159W, strain sac3, active compounds read low 0.94 | locus YDR162C, strain NBP2, active compounds read low 1.13 | locus YDR195W, strain ref2 0.961 | locus YDR297W, strain sur2, active compounds read low 0.984 | locus YDR318W, strain mcm21, active compounds read low 1.03 | locus YDR334W, strain swr1, active compounds read low 0.975 | locus YDR335W, strain msn5, active compounds read low 0.984 | locus YDR388W, active compounds read low 1.01 | locus YDR392W, strain spt3, active compounds read low 0.943 | locus YDR502C, strain sam2, active compounds read low 1.03 | locus YEL003W, strain gim4, active compounds read low 0.981 | locus YEL037C, strain rad23, active compounds read low 0.981 | locus YEL061C, strain CIN8 (second series), active compounds read low 0.976 | locus YEL061C, strain CIN8, active compounds read low 1.01 | locus YER015W, strain faa2, active compounds read low 1 | locus YER016W, strain bim1, active compounds read low 0.991 | locus YER110C, active compounds read low 1 | locus YER111C, strain swi4, active compounds read low 0.974 | locus YER155C, strain BEM2 (second series), active compounds read low 0.958 | locus YER155C, strain BEM2, active compounds read low 1.01 | locus YER167W, strain BCK2, active compounds read low 1.01 | locus YFR010W, strain ubp6, active compounds read low 0.955 | locus YGL078C, strain dbp3, active compounds read low 1 | locus YGL086W, strain mad1, active compounds read low 1.01 | locus YGL167C, strain pmr1, active compounds read low 0.999 | locus YGL173C, strain kem1, active compounds read low 0.979 | locus YGL227W, strain vid30, active compounds read low 0.984 | locus YGL240W, strain doc1, active compounds read low 0.989 | locus YGL253W, strain hxk2, active compounds read low 0.942 | locus YGR078C, strain PAC10, active compounds read low 1.09 | locus YGR135W, strain pre9, active compounds read low 1.04 | locus YGR252W, strain gcn5, active compounds read low 1.19 | locus YHR013C, strain ard1, active compounds read low 0.993 | locus YHR027C, strain rpn1, active compounds read low 0.992 | locus YHR030C, strain SLT2, active compounds read low 0.949 | locus YHR079C, strain IRE1 (second series), active compounds read low 0.998 | locus YHR079C, strain IRE1, active compounds read low 0.958 | locus YHR094C, strain hxt1, active compounds read low 0.996 | locus YHR129C, strain ARP1, active compounds read low 1.02 | locus YHR142W, strain chs7, active compounds read low 0.993 | locus YHR200W, strain rpn10, active compounds read low 0.999 | locus YIL066C, strain RNR3, active compounds read low 1.01 | locus YIL125W, strain kgd1, active compounds read low 1.02 | locus YIR030C, strain dcg1, active compounds read low 0.998 | locus YJL092W, strain hpr5, active compounds read low 0.974 | locus YJL095W, strain BCK1 (second series), active compounds read low 0.981 | locus YJL095W, strain BCK1, active compounds read low 0.972 and 1.18 | locus YJL115W, strain asf1, active compounds read low 0.998 | locus YJL129C, strain trk1, active compounds read low 0.968 | locus YJL134W, strain LCB3, active compounds read low 1.01 | locus YJL154C, strain vps35, active compounds read low 0.976 | locus YJL164C, strain tpk1, active compounds read low 1.03 | locus YJL166W, strain qcr8, active compounds read low 0.999 | locus YJL168C, strain set2, active compounds read low 1.01 | locus YJL187C, strain SWE1 (second series), active compounds read low 1.03 | locus YJL187C, strain SWE1, active compounds read low 1.01 | locus YJR043C, strain POL32, active compounds read low 1.06 | locus YJR066W, strain TOR1, active compounds read low 0.907 | locus YKL009W, strain mrt4, active compounds read low 0.971 | locus YKL068W, active compounds read low 0.988 | locus YKL085W, strain MDH1 (second series), active compounds read low 1 | locus YKL085W, strain MDH1, active compounds read low 1 | locus YKL160W, strain elf1, active compounds read low 1.04 | locus YKR001C, strain vps1, active compounds read low 1.08 | locus YKR026C, strain gcn3, active compounds read low 0.963 | locus YKR091W, strain srl3, active compounds read low 1.01 | locus YLL001W, strain dnm1, active compounds read low 0.976 | locus YLL026W, active compounds read low 0.997 | locus YLL041C, strain sdh2, active compounds read low 0.992 | locus YLR027C, strain aat2, active compounds read low 1 | locus YLR058C, strain SHM2, active compounds read low 1.01 | locus YLR102C, strain apc9, active compounds read low 0.996 | locus YLR113W, strain HOG1, active compounds read low 0.968 | locus YLR221C, strain rsa3, active compounds read low 0.95 | locus YLR258W, strain gsy2, active compounds read low 1.02 | locus YLR262C, strain YPT6 (second series), active compounds read low 0.995 | locus YLR268W, strain sec22, active compounds read low 1.05 | locus YLR320W, strain mms22, active compounds read low 0.99 | locus YLR342W, strain FKS1 (second series), active compounds read low 1.01 | locus YLR342W, strain FKS1, active compounds read low 1.01 | locus YLR357W, strain rsc2, active compounds read low 0.988 | locus YLR370C, strain arc18, active compounds read low 0.971 | locus YLR371W, strain rom2, active compounds read low 1.02 | locus YLR384C, strain iki3, active compounds read low 0.998 | locus YML016C, strain PPZ1, active compounds read low 1 | locus YML032C, strain rad52, active compounds read low 1.02 | locus YML120C, strain ndi1, active compounds read low 1.01 | locus YML124C, strain tub3, active compounds read low 0.994 | locus YMR058W, strain fet3, active compounds read low 0.991 | locus YMR078C, strain ctf18, active compounds read low 1.01 | locus YMR125W, strain sto1, active compounds read low 0.974 | locus YMR129W, active compounds read low 1 | locus YMR205C, strain PFK2, active compounds read low 1.05 | locus YMR223W, strain ubp8, active compounds read low 1.03 | locus YMR231W, strain pep5, active compounds read low 0.965 | locus YNL067W, strain RPL9B, active compounds read low 1 | locus YNL071W, strain lat1, active compounds read low 0.998 | locus YNL128W, strain TEP1, active compounds read low 1.02 | locus YNL183C, strain NPR1, active compounds read low 0.904 | locus YNL209W, strain ssb2, active compounds read low 1.01 | locus YNL233W, strain BNI4, active compounds read low 1.12 | locus YNL248C, strain rpa49, active compounds read low 0.958 | locus YNL250W, strain rad50, active compounds read low 1.03 | locus YNL271C, strain bni1, active compounds read low 1.02 | locus YNL298W, strain CLA4, active compounds read low 1.05 | locus YNL307C, strain MCK1, active compounds read low 1.01 | locus YNL322C, strain KRE1 (second series), active compounds read low 0.981 | locus YNL322C, strain KRE1, active compounds read low 1.01 | locus YNR049C, strain mso1, active compounds read low 0.99 | locus YNR052C, strain pop2, active compounds read low 1.02 | locus YOL012C, strain htz1 1.37 | locus YOL147C, strain pex11, active compounds read low 1.01 | locus YOR001W, strain rrp6, active compounds read low 0.926 | locus YOR061W, strain CKA2, active compounds read low 0.995 | locus YOR069W, strain VPS5, active compounds read low 1.01 | locus YOR070C, strain gyp1, active compounds read low 0.999 | locus YOR080W, strain dia2, active compounds read low 0.978 | locus YOR083W, strain WHI5, active compounds read low 1.04 | locus YOR106W, strain vam3, active compounds read low 1.02 | locus YOR136W, strain idh2, active compounds read low 1.01 | locus YOR144C, strain elg1, active compounds read low 1 | locus YOR184W, strain ser1, active compounds read low 1.08 | locus YOR231W, strain MKK1, active compounds read low 0.944 | locus YOR265W, strain rbl2, active compounds read low 0.991 | locus YOR270C, strain vph1, active compounds read low 0.977 | locus YOR290C, strain snf2, active compounds read low 1.04 | locus YOR316C, strain cot1, active compounds read low 1.01 | locus YPL051W, strain arl3, active compounds read low 0.98 | locus YPL078C, strain atp4, active compounds read low 1.03 | locus YPL106C, strain sse1, active compounds read low 1.04 | locus YPL240C, strain hsp82, active compounds read low 0.986 | locus YPL256C, strain CLN2, active compounds read low 0.968 | locus YPR119W, strain clb2, active compounds read low 1.01 | locus YPR141C, strain kar3, active compounds read low 1 | locus YPR163C, strain tif3, active compounds read low 1.02 | locus YPR167C, strain met16, active compounds read low 1.03 | strain wtn01, active compounds read low 1.02
active: locus YDL074C, strain BRE1, active compounds read low 1.4 [resistant] | locus YGL248W, strain PDE1, active compounds read low 1.12 [resistant] | locus YIL073C, strain SPO22, active compounds read low 1.55 [resistant] | locus YLR039C, strain RIC1, active compounds read low 1.42 [resistant] | locus YMR307W, strain GAS1, active compounds read low 1.53 [resistant] | locus YOL006C, strain TOP1, active compounds read low 1.83 [resistant]

From PubChem BioAssay AID1159580 (chemical genetic matrix, 2015)
